14-3-3 PPI: alters human 14-3-3 gamma binding to Raf peptide; P61981; FP, 14-3-3gamma / TMR-pS259-Raf peptide binding; inhibition, % at 40 µM; 160,000 tested, 0.19% active; in the data active means inhibition above about 30%;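 further: 0% = protein plus tracer without compound and 100% = blank with tracer alone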
Target sequence (P61981 whole entry, looked up): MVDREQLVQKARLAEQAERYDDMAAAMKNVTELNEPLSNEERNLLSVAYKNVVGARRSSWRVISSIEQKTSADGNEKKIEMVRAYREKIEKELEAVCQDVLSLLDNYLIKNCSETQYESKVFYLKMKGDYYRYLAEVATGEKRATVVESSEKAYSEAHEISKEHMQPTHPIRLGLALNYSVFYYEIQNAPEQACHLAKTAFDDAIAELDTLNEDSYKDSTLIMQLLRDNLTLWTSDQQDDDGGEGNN
An asterisk follows results filed as active. The entries come from a sample that favours hits as a whole.

SMILES | 14-3-3 PPI
O=C(Nc1cc(C(=O)N2CCCCCC2)ccc1N1CC2CC(C1)c1cccc(=O)n1C2)c1ccccc1Br (stereo not drawn) | 4
O=C(C[n+]1ccc2ccccc2c1)c1ccc2c(c1)Cc1ccccc1-2 | -24
CCCCSc1nnc2c(n1)OC1(CCCC1)Nc1ccccc1-2 | 117*
CCN1CCN(c2cc(C)c3cc(NC(=O)Cc4ccccc4Br)ccc3n2)CC1 | -28
COc1cccc(-n2c(=O)c3c(C)c(C(=O)N(C)C)sc3n(CC(=O)Nc3ccccc3F)c2=O)c1 | -3
CCN1/C(=C/c2ccc3cc(OC)ccc3[n+]2CC)Sc2ccc(Cl)cc21 | 12
O=C(Nc1nccs1)c1ccc(C(F)(F)F)cc1 | -5
O=C(NC1CCCc2ccccc21)C1CCC(CNS(=O)(=O)c2ccc(Br)s2)CC1 (stereo not drawn) | -11
COc1ccc(N2CCN(CCNC(=O)c3cccn4c(=O)c5ccc(Cl)cc5nc34)CC2)cc1 | -10
CCC1=NNc2cccc3c(OC)ccc1c23 | 142*
Cc1sc2ncn(CC(=O)N(C)C3CCCCC3)c(=O)c2c1S(=O)(=O)N1CCN(C)CC1 | -10
Cc1ccc(C2C=C(c3cccs3)Nc3nnnn32)cc1 (stereo not drawn) | 37*
COc1ccc(-n2nc3cc(C)c(NC(=O)c4cccc5ccccc45)cc3n2)cc1 | -14
CC(C)CCn1c(=S)[nH]c2ccc(N3CCOCC3)cc2c1=O | -7
COc1ccc(OC)c(NC(=O)CCN2CCCCC2)c1 | 3
COc1ccc(Cl)cc1N1C(=O)C(Cl)=C(Nc2cccc(C)c2C)C1=O | -24
C=CCNc1ccc2c3c(cccc13)C(=O)N(C)C2=O | 4
CCOc1ccc2noc3c2c1C(=O)c1ccccc1-3 | 4
CCCCCCSc1ncnc2c1sc1nc(N3CCOCC3)c3c(c12)CC(C)(C)OC3 | -3
CC1Cc2nc(SCC(=O)Nc3cccc4ccccc34)n(Cc3ccccc3)c(=O)c2S1 (stereo not drawn) | -5
C=CCSc1nnc2c(n1)OC(c1cccnc1)Nc1ccccc1-2 (stereo not drawn) | -17
Cc1ccccc1CS(=O)(=O)Cc1ccc(C(=O)NCc2ccccn2)o1 | 33*
CCCSc1nnc2c(n1)OC(c1ccsc1)Nc1ccccc1-2 (stereo not drawn) | 64*
N#Cc1cc(-c2ccccc2C(F)(F)F)no1 | 7
Cc1ccc2cc3cc(C(=O)N4CCN(c5cccc(C)c5C)CC4)oc3nc2c1 | 57*
SMILES | 14-3-3 PPI
O=C(O)c1cc(N2C(=O)C3C(C2=O)C2(Br)c4ccccc4C3(Br)c3ccccc32)ccc1Cl (stereo not drawn) | -5
O=C1c2ccccc2C(=O)c2cc(Br)ccc21 | -6
O=C(Cn1cc2c(n1)CCCC2)NCc1cccs1 | -4
Nc1c(C(=O)Nc2ccc(F)cc2)sc(=S)n1Cc1ccco1 | -25
CC(=O)N(C)c1ccc(N2CCOCC2)c2c1C(=O)c1ccccc1C2=O | -15
C=CCSc1nnc2c(n1)OC(C)(C)Nc1ccc(Br)cc1-2 | 112*
Cc1cc(Nc2ccc(N3C(=O)CCC3=O)cc2[N+](=O)[O-])no1 | 13
O=C(C[n+]1cccc(Br)c1)c1ccccc1 | 3
Nc1c(C(=O)NCCc2ccccc2)sc2nc(-c3ccccc3)cc(C(F)(F)F)c12 | -2
Oc1ccc(Cl)cc1C=Nc1ccc2nc(-c3ccccc3)[nH]c2c1 | 30*
NC(=O)C1CCN(C(=O)C2CCC(CNS(=O)(=O)c3ccccc3)CC2)CC1 (stereo not drawn) | -9
CC1CCN(C(=O)Cn2c(=O)[nH]c3ccsc3c2=O)CC1 | 10
Cc1cc(NCCO)nc(-c2ccccc2O)n1 | 3
O=C1c2ccccc2-c2nc(-c3ccccc3)cc3cccc1c23 | -14
O=c1c(NC2CC2)c(Br)cnn1-c1ccccc1 | 10
COc1ccc2oc(=O)c(C(=O)Nc3ccc(I)cc3)cc2c1 | -10
Cc1ccc2[nH]c(=O)c3cc(C(=O)N4CCCCCC4)sc3c2c1 | -13
CCSc1nnc2c(n1)OC(c1ccc(CC)cc1)Nc1ccccc1-2 (stereo not drawn) | 18
Cc1nc2nc(-c3ccccc3)[nH]n2c(=O)c1Cc1ccccc1 | -15
Cc1ccc(C(=O)NCCNC(=O)c2ccc(C)cc2)cc1 | -292
CCSc1nnc2c(n1)OC(c1ccc(C)cc1)Nc1ccccc1-2 (stereo not drawn) | 5
CCC1=C(C)C(c2ccccc2)NC(=S)N1 (stereo not drawn) | 2
CCOc1ccccc1N1C(=O)C2C(c3ccc(C)cc3)OC3(C(=O)c4ccccc4C3=O)C2C1=O (stereo not drawn) | -3
Cc1cccc(N(CC(=O)Nc2c(C)cccc2C)S(=O)(=O)c2ccccc2)c1C | 2
Fc1ccccc1C1C=C(c2cccs2)Nc2nnnn21 (stereo not drawn) | -8
SMILES | 14-3-3 PPI
CCOc1cc(C2C3=C(CCCC3=O)N(CC)C3=C2C(=O)CCC3)cc(Br)c1O | 41*
C=CCOc1ccc(C2Nc3ccc(Br)cc3-c3nnc(SC)nc3O2)cc1 (stereo not drawn) | -84
COc1ccc(Cl)cc1NC(=O)c1noc2c1CCC2 | -9
Cc1ccc(-n2ncc3c(=O)[nH]c(SCC(=O)Nc4ccc(F)cc4)nc32)cc1 | -2
Cc1cccc(-c2nc3ccccc3c(=O)[nH]2)c1 | -47
COc1cc(NC(=O)c2cc(-c3cccc(Cl)c3)on2)cc(OC)c1OC | -29
CC1=C(C(=O)OCc2ccccc2)C(c2cccc([N+](=O)[O-])c2)NC(=O)N1 (stereo not drawn) | -6
CCCCSc1nnc2c(n1)OC(c1cccnc1)Nc1ccc(Br)cc1-2 (stereo not drawn) | -34
Cc1c(Cl)c(C)c([N+](=O)[O-])c(O)c1C=Nc1ccc(Br)cc1 | -2
OCCN1CCN(CC#CCn2c3ccccc3c3ccccc32)CC1 | -2
CSc1nnc2c(n1)OC(c1ccccc1C)Nc1ccc(Br)cc1-2 (stereo not drawn) | 49*
CCC1(C)CC(CCNCc2ccccc2O)(c2ccccc2OC)CCO1 (stereo not drawn) | 3
O=C1c2ccccc2-c2onc3ccc(NCc4ccco4)c1c23 | 82*
CCc1ccccc1N(C)S(=O)(=O)c1ccc2[nH]cc(C(=O)O)c(=O)c2c1 | 63*
Cc1ccc(SCC(=O)N2CCCc3ccccc32)cc1 | -7
COc1ccc(NC(=O)c2cc(N3CC(C)CC(C)C3)nc3ccccc23)cc1 (stereo not drawn) | -17
O=C(Cn1c2ccccc2c(=O)c2ccccc21)Nc1cccnc1 | -11
Cc1nc2nc(S(=O)(=O)N(CC(C)C)CC(C)C)nn2c(C)c1C | -4
Cc1csc(NC(=O)CSc2nc(-c3cccs3)cc(-c3cccs3)c2C#N)n1 | -26
COCCCNC(=O)CN1C(=O)c2ccccc2C1=O | -2
O=C(O)CCCCN1C(=O)c2ccccc2C1=O | -1
O=C(Nc1ccc(Br)cc1)c1cnn2c1NC(c1cccs1)CC2C(F)(F)F (stereo not drawn) | 7
CCn1c(C=CC=C2N(C)c3ccccc3C2(C)C)[n+](CCCOC(C)=O)c2c(Cl)cccc21 | -405
COc1ccc(S(=O)(=O)NCCC(=O)NCc2cccnc2)cc1 | 56*
O=C(CCC(=O)N1N=C(c2ccc(Br)cc2)CC1c1ccc(Br)cc1)Nc1ccccc1 (stereo not drawn) | 3

High-throughput results from PubChem.
